# Data taken from paper PMC7862700, “An all-to-all approach to the identification of sequence-specific readers for epigenetic DNA modifications on cytosine”.
# Key:
# Experiment in all cases: DAPPL (digital affinity profiling via proximity ligation, sequencing); 10 mM Tris-HCl pH 7.5, 50 mM NaCl, 1 mM DTT, 4% glycerol, room temperature, 30 min; GST-TFs on glutathione beads, 16-mer random dsDNA library, 0.1% formaldehyde crosslink after washing; high values mean tight binding
# FEV = target: T1, FEV (Homo sapiens, UniProt Q99581 1-238); settings: protein: recombinant; tags: N-terminal GST; dsDNA, one strand shown
# T1 sequence: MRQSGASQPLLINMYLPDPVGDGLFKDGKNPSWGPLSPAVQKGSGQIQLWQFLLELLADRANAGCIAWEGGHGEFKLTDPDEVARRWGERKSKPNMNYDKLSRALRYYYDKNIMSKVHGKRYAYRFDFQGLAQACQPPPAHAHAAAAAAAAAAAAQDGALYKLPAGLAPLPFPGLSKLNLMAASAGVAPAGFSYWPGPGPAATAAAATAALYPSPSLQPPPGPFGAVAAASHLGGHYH
# Outline: (§1)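 Each value of binding signal is a hexamer's read frequency for a factor divided by the same hexamer's frequency in the tag-only sample. Barcoded, bead-captured GST fusions of human transcription factors made in yeast were pooled with that sample and incubated with 200 nmole of a random double-stranded 16-mer DNA library in Tris/NaCl/DTT/glycerol buffer at room temperature for 30 min. Washing, 0.1% formaldehyde crosslinking, proximity ligation, PCR and Illumina NextSeq500 sequencing followed.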
# ETV5 = ETV5 (Homo sapiens, UniProt P41161 1-510); settings: protein: recombinant; tags: N-terminal GST; dsDNA, one strand shown
# Outline: as §1
# HSF1 = HSF1 (Homo sapiens, UniProt Q00613 1-529); settings: protein: recombinant; tags: N-terminal GST; chain copies: 3; dsDNA, one strand shown
# Outline: as §1
# SPIC = target: T2, SPIC (Homo sapiens, UniProt Q8N5J4 1-248); settings: protein: recombinant; tags: N-terminal GST; dsDNA, one strand shown
# T2 sequence: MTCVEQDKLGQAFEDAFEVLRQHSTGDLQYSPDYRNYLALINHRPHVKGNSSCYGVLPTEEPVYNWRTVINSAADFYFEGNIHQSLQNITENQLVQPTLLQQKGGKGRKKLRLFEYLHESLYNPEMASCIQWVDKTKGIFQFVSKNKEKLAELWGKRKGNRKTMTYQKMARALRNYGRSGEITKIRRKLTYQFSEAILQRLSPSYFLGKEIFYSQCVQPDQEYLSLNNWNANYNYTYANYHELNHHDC
# Outline: as §1
# ELF4 = ELF4 (Homo sapiens, UniProt Q99607 1-663); settings: protein: recombinant; tags: N-terminal GST; dsDNA, one strand shown
# Outline: as §1
# ELK4 = target: T3, ELK4 (Homo sapiens, UniProt P28324-2 1-405); settings: protein: recombinant; tags: N-terminal GST; dsDNA, one strand shown
# T3 sequence: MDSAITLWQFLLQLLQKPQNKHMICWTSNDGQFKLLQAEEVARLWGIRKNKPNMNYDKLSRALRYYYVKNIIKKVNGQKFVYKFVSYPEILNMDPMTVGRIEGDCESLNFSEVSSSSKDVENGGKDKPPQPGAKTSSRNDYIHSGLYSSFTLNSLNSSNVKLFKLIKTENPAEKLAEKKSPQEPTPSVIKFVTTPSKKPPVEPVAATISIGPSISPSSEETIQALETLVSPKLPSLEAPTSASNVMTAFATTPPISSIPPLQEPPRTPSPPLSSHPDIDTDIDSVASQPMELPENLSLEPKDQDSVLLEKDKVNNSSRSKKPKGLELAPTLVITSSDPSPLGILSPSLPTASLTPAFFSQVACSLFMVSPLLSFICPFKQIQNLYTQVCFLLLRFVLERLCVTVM
# Outline: as §1
# ETV2 = target: T4, ETV2 (Homo sapiens, UniProt O00321 1-342); settings: protein: recombinant; tags: N-terminal GST; dsDNA, one strand shown
# T4 sequence: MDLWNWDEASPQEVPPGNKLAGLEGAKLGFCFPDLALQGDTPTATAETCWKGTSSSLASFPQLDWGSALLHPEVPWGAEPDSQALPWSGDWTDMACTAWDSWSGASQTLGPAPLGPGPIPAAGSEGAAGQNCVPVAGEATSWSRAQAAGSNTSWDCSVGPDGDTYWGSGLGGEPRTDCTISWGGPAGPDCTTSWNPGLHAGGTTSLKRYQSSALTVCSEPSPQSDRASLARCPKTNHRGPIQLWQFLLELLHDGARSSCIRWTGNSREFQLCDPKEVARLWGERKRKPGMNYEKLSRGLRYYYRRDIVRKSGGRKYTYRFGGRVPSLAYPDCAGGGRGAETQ
# Outline: as §1
# ELF3 = target: T5, ELF3 (Homo sapiens, UniProt P78545 1-371); settings: protein: recombinant; tags: N-terminal GST; dsDNA, one strand shown
# T5 sequence: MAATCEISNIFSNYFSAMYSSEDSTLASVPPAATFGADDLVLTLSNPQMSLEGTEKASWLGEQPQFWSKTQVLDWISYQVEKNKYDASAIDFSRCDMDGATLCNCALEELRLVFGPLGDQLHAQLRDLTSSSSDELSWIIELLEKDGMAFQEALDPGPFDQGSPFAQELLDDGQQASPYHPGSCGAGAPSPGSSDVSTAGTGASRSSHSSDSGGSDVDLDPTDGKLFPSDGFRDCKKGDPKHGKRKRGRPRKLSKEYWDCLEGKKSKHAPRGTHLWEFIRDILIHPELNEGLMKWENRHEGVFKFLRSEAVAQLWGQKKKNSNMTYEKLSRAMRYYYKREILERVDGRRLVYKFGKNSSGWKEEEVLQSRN
# Outline: as §1
# CRX = CRX (Homo sapiens, UniProt O43186 1-299); settings: protein: recombinant; tags: N-terminal GST; dsDNA, one strand shown
# Outline: as §1
# ETV1 = ETV1 (Homo sapiens, UniProt P50549 1-477); settings: protein: recombinant; tags: N-terminal GST; dsDNA, one strand shown
# Outline: as §1
# Sequence of ELF4 (Q99607 whole entry): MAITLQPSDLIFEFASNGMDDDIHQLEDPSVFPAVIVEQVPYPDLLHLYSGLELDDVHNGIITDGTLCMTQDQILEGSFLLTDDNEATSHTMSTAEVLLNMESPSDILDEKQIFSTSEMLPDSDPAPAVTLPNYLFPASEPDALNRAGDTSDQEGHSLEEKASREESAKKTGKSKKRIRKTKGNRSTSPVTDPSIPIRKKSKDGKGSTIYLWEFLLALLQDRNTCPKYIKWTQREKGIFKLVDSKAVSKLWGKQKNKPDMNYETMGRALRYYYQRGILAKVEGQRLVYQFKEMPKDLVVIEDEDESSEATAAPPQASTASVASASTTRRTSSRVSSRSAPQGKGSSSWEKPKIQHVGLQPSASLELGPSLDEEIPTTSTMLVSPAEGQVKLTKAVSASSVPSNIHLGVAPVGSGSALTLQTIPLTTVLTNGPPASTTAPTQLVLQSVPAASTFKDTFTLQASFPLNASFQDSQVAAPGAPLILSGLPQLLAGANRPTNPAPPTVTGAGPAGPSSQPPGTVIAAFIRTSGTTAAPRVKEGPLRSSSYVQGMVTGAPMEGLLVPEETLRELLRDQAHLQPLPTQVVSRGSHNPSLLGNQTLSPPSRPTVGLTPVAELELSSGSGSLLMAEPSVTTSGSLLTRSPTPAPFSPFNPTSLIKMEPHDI
# Sequence of ETV1 (P50549 whole entry): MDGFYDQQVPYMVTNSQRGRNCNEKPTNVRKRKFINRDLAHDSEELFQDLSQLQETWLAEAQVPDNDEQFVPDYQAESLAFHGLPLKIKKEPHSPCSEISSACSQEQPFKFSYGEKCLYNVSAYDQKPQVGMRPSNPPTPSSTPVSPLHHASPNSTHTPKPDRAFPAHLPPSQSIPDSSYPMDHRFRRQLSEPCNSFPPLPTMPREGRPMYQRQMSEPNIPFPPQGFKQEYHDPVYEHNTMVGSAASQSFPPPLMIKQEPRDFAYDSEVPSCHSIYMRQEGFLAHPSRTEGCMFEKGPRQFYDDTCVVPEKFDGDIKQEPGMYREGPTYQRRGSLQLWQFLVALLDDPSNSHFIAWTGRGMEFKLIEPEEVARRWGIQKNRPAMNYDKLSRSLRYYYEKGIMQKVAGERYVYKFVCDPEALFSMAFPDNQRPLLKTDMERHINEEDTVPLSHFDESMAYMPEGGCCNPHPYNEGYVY
# Sequence of HSF1 (Q00613 whole entry): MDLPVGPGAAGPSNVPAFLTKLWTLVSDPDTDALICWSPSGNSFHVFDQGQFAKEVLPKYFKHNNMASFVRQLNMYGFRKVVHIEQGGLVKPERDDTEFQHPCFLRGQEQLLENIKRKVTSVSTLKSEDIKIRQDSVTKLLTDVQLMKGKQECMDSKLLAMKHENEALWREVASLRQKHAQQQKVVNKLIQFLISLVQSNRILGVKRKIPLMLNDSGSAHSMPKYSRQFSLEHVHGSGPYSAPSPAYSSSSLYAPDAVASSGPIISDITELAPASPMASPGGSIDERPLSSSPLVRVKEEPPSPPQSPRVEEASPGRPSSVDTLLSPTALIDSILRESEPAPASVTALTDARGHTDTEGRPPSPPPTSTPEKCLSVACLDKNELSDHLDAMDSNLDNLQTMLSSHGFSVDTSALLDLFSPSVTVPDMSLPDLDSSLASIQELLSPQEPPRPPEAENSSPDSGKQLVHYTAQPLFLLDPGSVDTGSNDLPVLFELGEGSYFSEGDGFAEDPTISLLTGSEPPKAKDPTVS
# Sequence of ETV5 (P41161 whole entry): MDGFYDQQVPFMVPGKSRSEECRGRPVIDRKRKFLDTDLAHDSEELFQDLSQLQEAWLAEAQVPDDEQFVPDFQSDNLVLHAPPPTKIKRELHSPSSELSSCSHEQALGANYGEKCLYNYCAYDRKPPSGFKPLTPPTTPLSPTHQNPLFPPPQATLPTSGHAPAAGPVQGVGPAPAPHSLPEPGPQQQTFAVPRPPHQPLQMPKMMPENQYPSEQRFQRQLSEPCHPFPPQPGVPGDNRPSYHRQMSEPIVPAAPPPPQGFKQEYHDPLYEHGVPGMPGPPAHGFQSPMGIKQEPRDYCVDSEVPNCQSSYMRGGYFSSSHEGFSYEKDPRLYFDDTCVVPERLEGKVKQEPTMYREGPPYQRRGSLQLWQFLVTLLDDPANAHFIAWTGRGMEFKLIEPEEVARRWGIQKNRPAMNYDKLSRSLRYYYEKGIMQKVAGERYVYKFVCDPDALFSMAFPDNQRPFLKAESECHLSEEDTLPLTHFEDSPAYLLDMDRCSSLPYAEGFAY
# Sequence of CRX (O43186 whole entry): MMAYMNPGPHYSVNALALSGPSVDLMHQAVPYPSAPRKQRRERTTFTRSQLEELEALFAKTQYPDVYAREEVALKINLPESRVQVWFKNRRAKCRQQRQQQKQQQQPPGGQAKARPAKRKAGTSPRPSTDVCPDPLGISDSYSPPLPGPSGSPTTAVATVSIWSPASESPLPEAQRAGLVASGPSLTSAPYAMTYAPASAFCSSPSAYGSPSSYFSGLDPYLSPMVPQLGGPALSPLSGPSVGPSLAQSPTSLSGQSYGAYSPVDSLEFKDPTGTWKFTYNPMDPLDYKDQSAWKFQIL
sequence,measurement,setting,value
TCCTTT,binding signal,FEV,"1.69 fold enrichment (6-mer frequency, TF over GST control)"
same,binding signal,ETV5,"1.69 fold enrichment (6-mer frequency, TF over GST control)"
same,binding signal,HSF1,"1.57 fold enrichment (6-mer frequency, TF over GST control)"
same,binding signal,SPIC,"1.76 fold enrichment (6-mer frequency, TF over GST control)"
same,binding signal,ELF4,"1.77 fold enrichment (6-mer frequency, TF over GST control)"
same,binding signal,ELK4,"1.62 fold enrichment (6-mer frequency, TF over GST control)"
same,binding signal,ETV2,"1.47 fold enrichment (6-mer frequency, TF over GST control)"
same,binding signal,ELF3,"1.78 fold enrichment (6-mer frequency, TF over GST control)"
same,binding signal,CRX,"1.67 fold enrichment (6-mer frequency, TF over GST control)"
same,binding signal,ETV1,"1.68 fold enrichment (6-mer frequency, TF over GST control)"
AACTTA,binding signal,FEV,"1.2 fold enrichment (6-mer frequency, TF over GST control)"
same,binding signal,ETV5,"1.23 fold enrichment (6-mer frequency, TF over GST control)"
same,binding signal,HSF1,"1.41 fold enrichment (6-mer frequency, TF over GST control)"
same,binding signal,SPIC,"1.27 fold enrichment (6-mer frequency, TF over GST control)"
same,binding signal,ELF4,"1.19 fold enrichment (6-mer frequency, TF over GST control)"
same,binding signal,ELK4,"1.22 fold enrichment (6-mer frequency, TF over GST control)"
same,binding signal,ETV2,"1.08 fold enrichment (6-mer frequency, TF over GST control)"
same,binding signal,ELF3,"1.12 fold enrichment (6-mer frequency, TF over GST control)"
same,binding signal,CRX,"1.72 fold enrichment (6-mer frequency, TF over GST control)"
same,binding signal,ETV1,"1.22 fold enrichment (6-mer frequency, TF over GST control)"
GATGCT,binding signal,FEV,"1.23 fold enrichment (6-mer frequency, TF over GST control)"
same,binding signal,ETV5,"1.29 fold enrichment (6-mer frequency, TF over GST control)"
same,binding signal,HSF1,"1.13 fold enrichment (6-mer frequency, TF over GST control)"
same,binding signal,SPIC,"1.35 fold enrichment (6-mer frequency, TF over GST control)"
same,binding signal,ELF4,"1.26 fold enrichment (6-mer frequency, TF over GST control)"
same,binding signal,ELK4,"1.28 fold enrichment (6-mer frequency, TF over GST control)"
same,binding signal,ETV2,"1.18 fold enrichment (6-mer frequency, TF over GST control)"
same,binding signal,ELF3,"1.3 fold enrichment (6-mer frequency, TF over GST control)"
same,binding signal,CRX,"1.06 fold enrichment (6-mer frequency, TF over GST control)"
same,binding signal,ETV1,"1.27 fold enrichment (6-mer frequency, TF over GST control)"
ATCGCC,binding signal,FEV,"1.24 fold enrichment (6-mer frequency, TF over GST control)"
same,binding signal,ETV5,"1.23 fold enrichment (6-mer frequency, TF over GST control)"
same,binding signal,HSF1,"1.28 fold enrichment (6-mer frequency, TF over GST control)"
same,binding signal,SPIC,"1.31 fold enrichment (6-mer frequency, TF over GST control)"
same,binding signal,ELF4,"1.24 fold enrichment (6-mer frequency, TF over GST control)"
same,binding signal,ELK4,"1.28 fold enrichment (6-mer frequency, TF over GST control)"
same,binding signal,ETV2,"1.2 fold enrichment (6-mer frequency, TF over GST control)"
same,binding signal,ELF3,"1.12 fold enrichment (6-mer frequency, TF over GST control)"
same,binding signal,CRX,"1.4 fold enrichment (6-mer frequency, TF over GST control)"
same,binding signal,ETV1,"1.32 fold enrichment (6-mer frequency, TF over GST control)"
TGATCT,binding signal,FEV,"1.12 fold enrichment (6-mer frequency, TF over GST control)"
same,binding signal,ETV5,"1.21 fold enrichment (6-mer frequency, TF over GST control)"
same,binding signal,HSF1,"1.66 fold enrichment (6-mer frequency, TF over GST control)"
same,binding signal,SPIC,"1.19 fold enrichment (6-mer frequency, TF over GST control)"
same,binding signal,ELF4,"1.16 fold enrichment (6-mer frequency, TF over GST control)"
same,binding signal,ELK4,"1.37 fold enrichment (6-mer frequency, TF over GST control)"
same,binding signal,ETV2,"1.21 fold enrichment (6-mer frequency, TF over GST control)"
same,binding signal,ELF3,"1.25 fold enrichment (6-mer frequency, TF over GST control)"
same,binding signal,CRX,"1.86 fold enrichment (6-mer frequency, TF over GST control)"
same,binding signal,ETV1,"1.2 fold enrichment (6-mer frequency, TF over GST control)"
ACTTGC,binding signal,FEV,"1.4 fold enrichment (6-mer frequency, TF over GST control)"
same,binding signal,ETV5,"1.49 fold enrichment (6-mer frequency, TF over GST control)"
same,binding signal,HSF1,"1.25 fold enrichment (6-mer frequency, TF over GST control)"
same,binding signal,SPIC,"1.36 fold enrichment (6-mer frequency, TF over GST control)"
same,binding signal,ELF4,"1.47 fold enrichment (6-mer frequency, TF over GST control)"
same,binding signal,ELK4,"1.44 fold enrichment (6-mer frequency, TF over GST control)"
same,binding signal,ETV2,"1.36 fold enrichment (6-mer frequency, TF over GST control)"
same,binding signal,ELF3,"1.79 fold enrichment (6-mer frequency, TF over GST control)"
same,binding signal,CRX,"1.12 fold enrichment (6-mer frequency, TF over GST control)"
same,binding signal,ETV1,"1.37 fold enrichment (6-mer frequency, TF over GST control)"
TTGAAA,binding signal,FEV,"1.13 fold enrichment (6-mer frequency, TF over GST control)"
same,binding signal,ETV5,"1.18 fold enrichment (6-mer frequency, TF over GST control)"
same,binding signal,HSF1,"1.24 fold enrichment (6-mer frequency, TF over GST control)"
same,binding signal,SPIC,"1.15 fold enrichment (6-mer frequency, TF over GST control)"
same,binding signal,ELF4,"1.21 fold enrichment (6-mer frequency, TF over GST control)"
same,binding signal,ELK4,"1.18 fold enrichment (6-mer frequency, TF over GST control)"
same,binding signal,ETV2,"1.28 fold enrichment (6-mer frequency, TF over GST control)"
same,binding signal,ELF3,"1.13 fold enrichment (6-mer frequency, TF over GST control)"
same,binding signal,CRX,"1.24 fold enrichment (6-mer frequency, TF over GST control)"
same,binding signal,ETV1,"1.16 fold enrichment (6-mer frequency, TF over GST control)"
